Screening results as filed in PubChem.
The list is not random: actives were taken first. Their share in the collection is about 2.5%.
Mito fusion yeast: qHTS Assay for Small Molecule Inhibitors of Mitochondrial Division or Activators of Mitochondrial Fusion; S. cerevisiae fusion-defective mutant growth rescue, CellTiterGlo 48 h; Potency, µM (highest dose often 46.1 µM), without a hit: at the top dose growth rescue (activation), most hits filed as activators; 0.23% of 320,000 active; also: potency is read from the fitted curve at half-maximal effect; % of control where 0% means no effect; nearly all actives have a fitted effect of over 45% in size
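S. cerevisiae fusion-defective temperature-sensitive mutants (e.g. fzo1-1, mgm1-5) grown 48 h at 37C in YPEG (ethanol/glycerol non-fermentable) medium with 23 nl compound per well; growth rescue read as CellTiterGlo luminescence.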
pAkt inh: HTS Assay for Inhibitors of Akt Phophorylation: Primary Screen; 0.32% of 360,000 active; activity change, % for hits at 50 µM; Neuro2A IGF-stimulated pAkt S473 HTRF, 20 min; hits give low values; AID 651550, 2012; in the data active = activity change below about -80%; inconclusive = mostly about -51% to -80%; also: % is scaled to controls: 0 for no effect and ±100 for the full control effect
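Neuro2A cells in DMEM with 0.5% FBS, overnight at 37 deg C, given compound at single 50 µM final, then IGF (6 nM final) for 20 min at 37 deg C. Lysed; phospho-Akt Ser473 by HTRF after 24 h, 665/615 ratio.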
CCT chaperon mod: High-Throughput Screening for Modulators of Cytosolic Chaperonin Activity | purified chaperonin ATPase assay, HTRF ADP detection, 30 min | activity change, % (no concentration beside the values), hits read low | 0.3% of 360,000 active; in the data active = activity change below about -30%; also: % is scaled to controls: 0 for no effect and ±100 for the full control effect
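We incubate TRiC, 40 or 20 nM final, with library compounds at 76 uM and 10 uM ATP for 30 min at 37 °C. ADP formed is detected with Transcreener HTRF reagents after 30 min at room temperature.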
Apoferritin bind: qHTS Assay for Identification of Novel General Anesthetics; apoferritin/1-aminoanthracene competitive binding, fluorescence; Potency, µM (doses to about 77.5 µM), without a hit: at the top dose activity change, negative = displacement, hits mostly inhibitors; 0.074% of 350,000 active; AID 485281, 2010; also: potency is read from the fitted curve at half-maximal effect; % is scaled to controls: 0 for no effect and ±100 for the full control effect; nearly all actives have a fitted effect of over 20% in size
Target sequence (P02791 2-175 limits assumed): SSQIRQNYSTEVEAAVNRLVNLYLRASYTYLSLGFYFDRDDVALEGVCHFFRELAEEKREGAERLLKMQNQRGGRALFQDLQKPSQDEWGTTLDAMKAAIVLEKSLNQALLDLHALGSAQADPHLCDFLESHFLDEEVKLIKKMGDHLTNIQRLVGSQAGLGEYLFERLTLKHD
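Horse-spleen apoferritin (10 uM) in 50% saturated 1-aminoanthracene in PBS was incubated 10 min at room temperature with compound. Fluorescence (ex 380, em 535 nm) was normalized to free and bound 1-AMA, with concentration-response fitted by a four-parameter Hill equation.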
aSyn yeast inh: qHTS of alpha-syn Inhibitors; 0.14% of 370,000 active; Potency, µM (series often up to 46.1 µM), inactives show at the highest dose growth rescue (activation), actives largely listed as activators; Yeast expressing alpha-synuclein, growth rescue, BacTiter-Glo, 24 h; also: potency is read from the fitted curve at half-maximal effect; % of control where 0% means no effect; nearly all actives have a fitted effect of over 65% in size
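Screening used galactose-induced yeast with toxic alpha-synuclein levels, exposed to compound for 24 hr at 30 deg C. Cell growth, read with BacTiter-Glo luminescence, gave the measured signal.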
TDP43 rescue: qHTS of TDP-43 Inhibitors. Potency, µM (top dose mostly 46.1 µM), for inactives: at the top dose growth rescue (activation), most hits filed as activators. TDP-43 expressing yeast growth rescue, BacTiter-Glo, 24 h. AID 652104, 2013. 1.8% of 410,000 active; also: potency is read from the fitted curve at half-maximal effect; % of control where 0% means no effect; nearly all actives have a fitted effect of over 50% in size
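Cell-based yeast growth screen: TDP-43 expression induced in galactose, inoculum OD600=0.02 after raffinose pregrowth to mid-log. Read-out BacTiter-Glo luminescence at 24 hr, 30 deg C; inhibition of toxicity seen as signal increase.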
Active calls of the source: *; i = inactive; u = inconclusive; x = no result shown; [ ] = remark or other dose. Unless noted, calls follow the shape of the dose curve; as a rule, active = well fitted curve in the direction sought with a large enough effect; inconclusive = small, poorly fitted or top-dose-only effect, or another doubt; inactive = no such curve, though single readings can be large; an effect the other way counts as inactive or inconclusive.

SMILES | Mito fusion yeast | pAkt inh | CCT chaperon mod | Apoferritin bind | aSyn yeast inh | TDP43 rescue
COCCCNc1nc2ccccc2nc1NS(=O)(=O)c1cc(Cl)ccc1Cl | 32% | i | 2 | -9% | 5% | 22µM*
OC(c1ccc(F)c(F)c1)c1nc(-c2csc3ccccc23)cs1 (centres undefined) | x | i | -1 | x | -59% | 16µM*
N/C(CC1CC1(Cl)Cl)=N\OC(=O)c1ccccc1 (centres undefined) | 1% | i | -1 | -9% | -35% | 18µM*
Cc1ccc2cccc(SCC(=O)Nc3ccc(F)cc3)c2n1 | -11% | i | -74* | 5% | 7% | -7%
CCN=C1S/C(=C\c2cn(CC)c3ccccc23)C(=O)N1CC | 26% | i | 0 | -10% | 9% | 18µM*
Cc1cc(O)c(C)c2sc(N)nc12 | x | x | x | -8% | x | x
COc1cccc(-c2nc(CS(=O)CC(=O)NCc3ccccc3Cl)c(C)o2)c1 (centres undefined) | 5% | i | 1 | 28µM* | -4% | 26%
C[C@@H]1/C=C\CC(=O)OC[C@H](C)C(=O)N[C@@H](Cc2ccccc2)C(=O)OC1 | x | x | x | -13%[15.3 µM] | x | x
COc1cccc(NC(=O)CN(c2cccc(C(F)(F)F)c2)S(C)(=O)=O)c1 | -1% | i | -2 | -18% | 0% | 2%
Cc1ccc(Cl)cc1N1CCN(C(=O)C2CCN(S(=O)(=O)c3cccc4nonc34)CC2)CC1 | x | x | x | -12% | x | 14%
S=Cc1ccc(/C=C/c2ccnc3ccccc23)cc1 | x | x | x | x | 2% | x
O=C(Cc1ccc(F)cc1)NCCc1csc(-c2cccc(F)c2)n1 | x | x | x | 2% | x | 11µM*
N/C(Cc1ccc([N+](=O)[O-])cc1)=N\OC(=O)Cc1ccccc1 | 14% | i | 0 | -5% | -8% | u
c1ccc(CN2CCN(c3nc4ccccc4n4cnnc34)CC2)cc1 | 2% | i | 0 | -20% | -3% | 3%
O=C(O)/C=C/c1ccc2ccccc2c1 | x | x | x | x | 3% | x
O=S(=O)(NCc1ccccc1)c1ccc(F)cc1Br | 17% | i | 1 | u | 0% | 18%
COC(=O)[C@H](Cc1ccccc1)NC(=O)[C@@H](C)CO | x | x | x | 28%[15.3 µM] | x | x
Clc1ccc(N2CCN(c3ccnc(Cl)n3)CC2)cc1 | x | i | 0 | x | u | 18µM*
O=C(N/N=C/c1sc(N2CCOCC2)nc1-c1ccccc1)c1ccccc1Cl | -5% | i | -3 | -1% | 0% | -14%
Cc1ccccc1NC(=O)c1sc(Cl)nc1C | -6% | i | 1 | 0% | 0% | u
Cc1cc(Sc2nc(N)ncc2[N+](=O)[O-])ncn1 | -1% | i | -2 | -7% | 3% | u
CC1CCCC(NC(=O)CSc2ncnc3ccccc23)C1C (centres undefined) | x | i | 3 | x | 2% | 14µM*
Cc1ccc(NC(=O)Cn2nc(C)c3nn(-c4ccc(Cl)cc4)c(C)c3c2=O)cc1F | x | x | x | -3% | x | -18%
COc1ccc(-n2cc(C(=O)c3ccccc3O)cn2)cc1 | 1% | i | 1 | -12% | -5% | 13µM*
CCOC(=O)c1ccc(NC(=S)N(CCN(C)C)C(C)c2ccncc2)cc1 (centres undefined) | 4% | i | 1 | 5% | 28µM* | 23%
SMILES | Mito fusion yeast | pAkt inh | CCT chaperon mod | Apoferritin bind | aSyn yeast inh | TDP43 rescue
COc1cccc(C(c2sc3nc(-c4ccco4)nn3c2O)N2CCOCC2)c1 (centres undefined) | x | x | x | -9% | x | 19%
NCCCC[C@H](NC(=O)[C@@H]1CCCN1C(=O)[C@H](CO)NC(=O)[C@H](CC(=O)O)NC(=O)CNC(=O)[C@H](CCCN=C(N)N)NC(=O)CN)C(=O)O | x | x | x | 4% | x | x
CCCn1c2ccccc2c2cnn(CC(=O)NCCOC)c(=O)c21 | 2% | i | -3 | 1% | 3.5µM* | -2%
Cc1cc(-c2ccccc2)n[nH]1 | 3% | i | -3 | -9% | -3% | 24%
COc1ccc(CCNC(=O)CCN2C(=O)COc3ccc(C)cc32)cc1OC | -1% | i | 2 | -4% | 1% | 8.9µM*
Cc1ccc(S(=O)(=O)N2CCN(C(=O)N(C)C)CC2)cc1C | 0% | i | -52* | 4% | -6% | -24%
O=C(CN1C(=O)c2ccccc2S1(=O)=O)Nc1cc(S(=O)(=O)N2CCOCC2)ccc1N1CCOCC1 | x | x | x | x | -5% | x
CN(CC(=O)Nc1ccc(Cl)c(C(F)(F)F)c1)C(=O)c1ccc2c(c1)OCCO2 | -14% | i | -81* | x | 2% | 15%
Cc1cccc(NS(=O)(=O)c2c(C)nc3scc(C)n3c2=O)c1 | 1% | i | 0 | -12% | u | 16µM*
CCn1ccc2c(OCC(=O)Nc3ccc(C)c(Cl)c3)cccc2c1=O | x | x | x | u | x | 22µM*
Cc1cc(C)n2c(SCc3ccc(C#N)cc3)nnc2n1 | 4% | i | 1 | -10% | 0% | 22µM*
O=S(=O)(NCc1ccccc1)NCc1ccccc1F | -1% | i | -52* | -4% | 9% | -17%[0.397 µM]
COc1ccc(CCn2c(=S)[nH]c(=O)c3nccnc32)cc1OC | x | x | x | x | -1% | x
CCOc1ccccc1C(=O)Nc1cccc(-c2ccc(N3CCOCC3)nn2)c1 | -26% | i | 0 | x | 7% | 16µM*
Brc1ccc(-c2nc(-c3ccncc3)no2)o1 | -3% | i | -1 | -5% | 3% | 13µM*
CCSC[C@H](NC(=O)[C@H](C)N)C(=O)N[C@@H](CC(=O)O)C(=O)N[C@H](C(=O)N[C@@H](C)C(=O)N[C@H](C(=O)N[C@@H](CSCC)C(=O)N[C@H](C(=O)N[C@H](C(=O)N[C@@H](Cc1cnc[nH]1)C(=O)N[C@@H](CCCNC(=N)N)C(=O)N[C@@H](CC(C)C)C(=O)N[C@@H](C)C(=O)NCC(=O)N[C@@H](CC(C)C)C(=O)N[C@@H](CC(C)C)C(=O)N[C@@H](CO)C(=O)N[C@@H](CCCNC(=N)N)C(=O)N[C@@H](CO)C(=O)NCC(=O)NCC(=O)N[C@H](C(=O)N[C@H](C(=O)N[C@@H](CCCCN)C(=O)N[C@@H](CC(N)=O)C(=O)N[C@@H](CC(N)=O)C(=O)N[C@@H](Cc1ccccc1)C(=O)N[C@H](C(=O)N1CCC[C@H]1C(=O)N[C@H](C(=O)N[C@@H](CC(N)=O)C(=O)N[C@H](C(=O)NCC(=O)N[C@@H](CO)C(=O)N[C@@H](CCCCN)C(=O)N[C@@H](C)C(=O)N[C@@H](Cc1ccccc1)C(N)=O)C(C)C)[C@@H](C)O)C(C)C)C(C)C)C(C)C)[C@@H](C)O)C(C)C)[C@@H](C)O)[C@@H](C)O | x | x | x | 0% | x | x
O=C(NCc1ccco1)c1cc(S(=O)(=O)N2CCOCC2)c(Cl)cc1Cl | -2% | i | -67* | -10% | 2% | -2%
CCOC(=O)N1CCN(C(=O)c2cc(COc3cccc(C(F)(F)F)c3)on2)CC1 | 0% | i | -1 | u | 5% | 10µM*
O=C(c1ccc(Br)o1)N1CCN(C/C=C/c2ccccc2)CC1 | 19% | -109%* | 0 | -14% | 2% | -8%
NC(=O)[C@@H]1CCCN1 | x | x | x | 5% | x | x
